Laboratory results: PubChem BioAssay (Tox21)
Activity calls are given as the source filed them. Calls follow the shape of the dose curve; as a rule, active = well fitted curve in the direction sought with a large enough effect in the repeat runs; inconclusive = weak or mixed curves; inactive = flat fitted curve, though single readings scatter.

Assay: qHTS assay to test for compound auto fluorescence at 460 nm (blue) in HEK293 cell free culture (AID 720681)
Details: cell-free medium, autofluorescence 405/460 nm (blue); series mostly up to 91.3 µM
Description: U.S. Tox21 Program National Center for Advancing Translational Sciences [NCATS] NIH Chemical Genomics Center [NCGC] U.S. Environmental Protection Agency [EPA] National Institutes of Environmental Health Sciences [NIEHS] National Toxicology Program [NTP] U.S. Food and Drug Administration [FDA] Tox21 Assay Overview: Compound auto fluorescence often interferes with screening of the compound library against various biological targets and signaling pathways. Some of these compounds may have fluorophoric properties. Such properties may interfere with the assay outputs resulting in false positives and/or negatives. To decrease such complications and ensure the compound activities are relevant in terms of biological response, the Tox21 10K compound library was screened for auto fluorescence. From the fluorophores used as reporter signals in our screening assays, the auto fluorescence equivalencies of compounds against three fluorophores have been evaluated: Triamterene, Fluorescein and Rose Bengal sodium for blue, green and red fluorescence, respectively. The fluorescence intensities were measured using Excitation/Emission wavelengths at 405/460nm, 485/535nm and 540/590nm for blue, green and red labels, respectively. This assay includes the blue fluorescence data.
Tox21 Assay Protocol Summary: 5 uL of culture medium (DMEM containing 10% FBS) per well was dispensed into black wall/clear bottom 1536-well plates using a Multidrop Combi Dispenser (ThermoFisher Scientific, Waltham, MA). After 23 nL compound or DMSO vehicle was transferred into assay plate by a pintool work station (Kalypsys, San Diego, CA), fluorescence intensities in the assay plates were measured by an Envision (PerkinElmer, Shelton, CT) plate reader using three labels for measuring blue, green and red fluorescence at […] 460, 535 and 590nm respectively.
% is scaled to controls: 0 for no effect and ±100 for the full control effect.

SMILES | outcome | fluorescence, % of fluorescent control
CC/C=C\CCOC(=O)c1ccccc1 | inactive | 
Cc1ccc(N)nc1 | inactive | 
NCC1CCC(C(=O)Oc2ccc(CCC(=O)O)cc2)CC1 (stereo not given) | inactive | 
NNC(=O)CCCCC(=O)NN | inactive | 
CC(C)(O)CCCC1=CCC(C=O)CC1 (stereo not given) | inactive | 
C[C@@H](CN1CC(=O)NC(=O)C1)N1CC(=O)NC(=O)C1 | inactive | 
CCOC(=O)CC | inactive | 
CC1(C)C(=O)C(C)(C)C1=O | inactive | 
N[C@H]1C(O)O[C@H](CO)[C@@H](O)[C@@H]1O (stereo not given in full) | inactive | 
CCNC(=O)C(C)OC(=O)Nc1ccccc1 (stereo not given) | inactive | 
CC1(C)S[C@@H]2[C@H](NC(=O)Cc3ccccc3)C(=O)N2[C@H]1C(=O)O (tested in a mixture with another compound) | inactive | 
CCCCS | inactive | 
C/C=C(\C)C=O | inactive | 
CCCCOCCCC | inactive | 
CC(C)C[P+](C)(CC(C)C)CC(C)C | inactive | 
Cc1cc(C)c(N)c(Cl)c1 | inactive | 
CC(C)OC(=O)C(C(=O)OC(C)C)=C1SC=CS1 | inactive | 
NNC(=O)OCc1ccccc1 | inactive | 
O=C1c2ccccc2C(=O)N1CO | inactive | 
CN(C)CCCN(C)C |  | -0.55% [at 3.72 µM] (inactive)

SMILES | outcome | fluorescence, % of fluorescent control
Cc1ccc(S(=O)(=O)NC(=O)NN2CC3CCCC3C2)cc1 (stereo not given) |  | 0.0029% [at 18.6 µM] (inactive)
CCCCc1ccc(Cl)cc1 | inactive | 
CN1C(CCl)Nc2cc(Cl)c(S(N)(=O)=O)cc2S1(=O)=O (stereo not given) | inactive | 
CC(C)=CCC/C(C)=C\C#N | inactive | 
CCCCCC(CC)OC(=O)CCCOc1ccc(Cl)cc1Cl (stereo not given) | inactive | 
Cc1ccc2ccccc2n1 | inactive | 
CCCCCCCCCCCCCCBr | inactive | 
CCCCC(CC)COC(=O)CC#N (stereo not given) | inactive | 
CCCc1ccc(O)c(OC)c1 | inactive | 
Cc1nnc(C(=O)NC(C)(C)c2nc(C(=O)NCc3ccc(F)cc3)c(O)c(=O)n2C)o1 | inactive | 
COC(=O)c1ccccc1Cl | inactive | 
CCCCCC(=O)CC | inactive | 
BrCCOc1ccccc1 | inactive | 
O=C1Nc2ccccc2C1=O | inactive | 
O=C(O)CCCCCCCCCC(=O)O | inactive | 
C=CCCCCCCCCOC(C)=O | inactive | 
CCCCCCCCCCCCCCCC(=O)OC |  | -0.0484% [at 18.6 µM] (inactive)
C=C(C)C(=O)OCCOC1CC2CC1C1C=CCC21 (stereo not given) | inactive | 
O=C(O)Cc1c(Cl)ccc(Cl)c1Cl | inactive | 
CC[C@@]1(c2ccccc2)NC(=O)N(C)C1=O | inactive | 
